A selection: hits, their analogues and other compounds. The true share with any hit is near 1.9%.
aDG glyco act: increases alpha dystroglycan glycosylation | Pro5-aDG cells, alpha-DG glycosylation AlphaScreen (IIH6); 0% Pro5, 100% B10-LARGE cell signal | activation, % at 10 µM | 360,000 compounds, 0.22% hits;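 active = activation of at least 8% versus controls, or a plate z-score of at least 8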;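 note: Pro5 are CHO cells carrying HIG-tagged alpha-DG that lacks glycosylation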
EBNA-1 inhibitor: blocks EBNA-1 binding to DNA | EBNA-1 DNA binding, fluorescence polarization | inhibition, % at 14.8 µM | 300,000 compounds, 0.34% hits; in the data active = inhibition above about 28%
ZTA DNA inh: blocks Epstein-Barr virus ZTA, an EBNA-1 counter-screen. P03206. ZTA-DNA binding, fluorescence polarization. inhibition, % at 11 µM. 320,000 compounds, 0.15% hits. AID 2234; in the data active = inhibition above about 33%
Target sequence (P03206 whole entry, looked up): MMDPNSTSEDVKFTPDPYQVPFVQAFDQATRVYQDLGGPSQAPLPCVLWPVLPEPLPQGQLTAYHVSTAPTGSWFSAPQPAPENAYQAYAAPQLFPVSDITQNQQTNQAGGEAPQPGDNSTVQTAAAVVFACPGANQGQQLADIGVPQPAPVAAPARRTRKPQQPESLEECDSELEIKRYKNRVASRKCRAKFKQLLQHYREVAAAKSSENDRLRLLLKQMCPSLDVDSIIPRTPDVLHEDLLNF
Rev-erbA mod: modulates human Rev-erb alpha binding to DNA; AID 1259318; activity, % at 10 µM; Rev-erbα–FITC-DNA binding, fluorescence polarization, 90 min; 370,000 compounds, 0.79% hits;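 active = activity above about 14%, limit read from the data; passing the limit was not always enough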;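 note: 0% = DMSO wells with 35 nM protein and 100% = DMSO wells with 750 nM protein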
PG9 binder: small molecules binding HIV-1 gp120 antibody PG9; TR-FRET gp120-PG9 antibody binding; inhibition, % at 6.7 µM; 360,000 compounds, 0.43% hits; in the data active = inhibition above about 8.5%
p47phox inh: p47phox (human) inhibition; P14598; inhibition, % at 24.7 µM; 220,000 compounds, 0.53% hits; p47phox/p22phox peptide binding, fluorescence polarization, 2 h;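 active = inhibition above about 30%, limit read from the data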;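 note: 0% = p47phox with labelled peptide and 100% = labelled peptide alone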
Target sequence (P14598 whole entry, looked up): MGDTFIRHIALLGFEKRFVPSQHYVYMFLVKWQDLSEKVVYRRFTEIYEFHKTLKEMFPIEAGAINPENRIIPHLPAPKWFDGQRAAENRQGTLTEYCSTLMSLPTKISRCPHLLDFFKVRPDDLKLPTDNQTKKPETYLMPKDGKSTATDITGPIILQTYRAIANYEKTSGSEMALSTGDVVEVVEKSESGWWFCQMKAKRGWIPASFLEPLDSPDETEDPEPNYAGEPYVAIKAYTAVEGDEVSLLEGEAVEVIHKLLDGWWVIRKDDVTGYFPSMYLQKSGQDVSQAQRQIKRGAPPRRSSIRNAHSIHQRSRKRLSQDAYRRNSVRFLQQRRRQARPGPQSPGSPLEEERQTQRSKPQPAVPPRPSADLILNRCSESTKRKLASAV
Numbers without * were called inactive; x = not tested or not shown; + = active, no number; ! = a repeat was not active.

SMILES | aDG glyco act | EBNA-1 inhibitor | ZTA DNA inh | Rev-erbA mod | PG9 binder | p47phox inh
NC1=C(Cl)C(=O)c2ccccc2C1=O | 22* | x | x | -13 | -8 | x
O=C(CSc1nc(-c2ccccc2)nc2ccccc12)Nc1nccs1 | 0 | 7 | 2 | 8 | 29* | -37
CN1CCN(CCCN2c3ccccc3Sc3ccc(Cl)cc32)CC1 | 0 | -8 | -7 | -2 | -3 | 110*!
COC(=O)[C@]12C[C@H](CC(=O)N3CCN(C(=O)c4ccco4)CC3)C(=O)N(Cc3ccccc3)C1=C[C@H](COCc1ccccc1)O[C@@H]2C | x | x | x | -6 | x | x
C[C@@H](O)[C@H]1C(=O)N2C(C(=O)O)=C(SC3Cn4cnc[n+]4C3)[C@H](C)[C@H]12 (stereo not given in full) | x | x | x | -3 | x | x
CCOC(=O)CC[C@@]1(C(=O)OCC)C[C@@H](CC(=O)N2CCOCC2)C(=O)N2CCCC=C21 | x | x | x | 1 | x | x
CC(CCCC(C)(C)O)NC(=O)c1cc(COc2ccc3ncccc3c2)on1 (stereo not given) | 1 | 14 | 16 | 1 | 0 | 2
CC(=O)OCCNc1cc(N2CCN(C)CC2)c2noc3c2c1C(=O)c1ccccc1-3 | -1 | x | x | -9 | -60 | 62*
COCCCN1C(=O)C(=O)/C(=C(/O)c2ccc(OCC(C)C)cc2)C1c1cccnc1 (stereo not given) | 0 | 1 | 6 | 1 | 1 | 6
CNC(=O)CCc1[nH]c2ccccc2c1Sc1ccccc1 | 0 | 9 | 9 | 1 | -1 | 34*
CN(C)S(=O)(=O)c1cccc(C(=O)N/N=C\c2cccc(C#N)c2)c1 | x | x | x | -8 | x | x
CC(COc1ccc(C#N)c(F)c1)CN1CCC(C(O)(c2ccccc2)c2ccccc2)CC1 (stereo not given) | x | x | x | 7 | x | x
CCOC(=O)c1ccc(NC(=O)CSc2nnc(Cn3c(=O)sc4ccccc43)n2C)cc1 | 0 | 9 | -3 | 4 | -2 | +
CCC(CC)NC(=O)O[C@H]1CC[C@@]23CCCN2C(=O)CCC[C@H]3[C@H]1C | x | x | x | -1 | x | x
Cc1cc(C)nc(NC(=O)c2csnn2)c1 | 0 | -2 | 0 | -3 | 0 | -6
C[C@@H]1CN([C@@H](C)COC(=O)C(C)(C)C)C(=O)c2cc(NC(=O)Nc3ccccc3)ccc2O[C@@H](C)CCCCO[C@H]1CN(C)S(=O)(=O)c1ccc(F)cc1 | x | x | x | 0 | x | x
Cc1ccc(-n2c(C)cc(C3N=C(N)Nc4nc5ccccc5n43)c2C)c(C)c1 (stereo not given) | 0 | -5 | -11 | 6 | -2 | 30*
Cc1ccc[n+](CC(=O)Nc2cc(C(F)(F)F)ccc2Cl)c1 | 0 | -2 | 6 | 0 | 0 | -2
Cn1ncc(N=Cc2ccccc2O)c1C(=O)N1CCOCC1 | 0 | -15 | 2 | 0 | -1 | +
FC(F)(F)c1ccc2c(c1)NCC1CCCN21 (stereo not given) | 0 | -4 | -2 | 4 | -3 | 51*
CC(=O)N(C1=C(N)C(=O)c2ccccc2C1=O)c1ccccc1 | 4.1* | -10 | 9 | 10 | 1 | x
Cc1ccccc1OCC(=O)Nc1ccccc1N1CCOCC1 | 0 | -3 | -9 | 4 | 2 | -3
O=C(CNS(=O)(=O)c1cccc(Cl)c1)Nc1ccc(-c2nc3ccccc3s2)cc1 | 0 | 55* | 14 | -5 | -2 | -57
Cc1cc(C)n(CCNC(=O)c2cc(COc3ccc4ncccc4c3)on2)n1 | 0 | -2 | 9 | 4 | -1 | -5
CN(CCCCOc1ccc(F)cc1)Cc1ccccc1 | 0 | -10 | -3 | -7 | -2 | x
SMILES | aDG glyco act | EBNA-1 inhibitor | ZTA DNA inh | Rev-erbA mod | PG9 binder | p47phox inh
Cc1cc(C(=O)O[C@@H]2CCC[C@@]3(C(=O)N(Cc4ccccc4)c4ccccc43)[C@H]2NC(=O)CCc2ccccc2)no1 | x | x | x | 4 | x | x
CCCN1C(=O)/C(=c2\s/c(=C3\C=Cc4ccccc4N3CC)c(=O)n2-c2ccccc2)SC1=S | x | -9 | -4 | x | x | 70*
O=C(NC1CCCCN(Cc2cccc(C(F)(F)F)c2)C1=O)c1cccc(F)c1 (stereo not given) | x | x | x | 2 | x | x
Nc1[nH]c2cc(Cl)ccc2c1C(=O)N1CCOCC1 | x | x | x | -2 | x | x
C[N+](C)(C)CCOP(=O)([O-])OP(=O)(O)OC[C@H]1OC(n2ccc(N)nc2=O)[C@H](O)[C@@H]1O (stereo not given in full) | x | x | x | 2 | x | x
Cc1ccc([N+](=O)[O-])cc1-c1ccc(/C=C(\C#N)c2[nH]nc(N)c2C#N)o1 | 0 | 19 | 10 | -28 | -1 | 38*
COc1ccc(Br)cc1CNC(=O)Nc1cccs1 | 0 | -7 | 12 | 5 | 0 | 98*
O=C1/C(=C/c2cccnc2)CCC/C1=C\c1cccnc1 | x | 8 | 38* | 4 | -3 | -4
COc1ccc(-c2ccc(-c3noc(-c4ccc(OC)c(OC)c4)n3)c(OC)n2)cc1 | x | x | x | 10 | -1 | x
COc1ccc(-c2cc(=O)oc3cc(OCC(=O)c4cccc([N+](=O)[O-])c4)ccc23)cc1 | x | x | x | -24 | -4 | 64*
CCCC1CCC2(CC1)CCC2OC(=S)Nc1ccc(I)cc1 (stereo not given) | x | x | x | -7 | x | x
CCCCCCOc1ccc(/C(C)=N/NC2=NCCN2)cc1[N+](=O)[O-] | -1 | 8 | 14 | 3 | -1 | 51*
COc1ccc(-c2nc3c(C)cc(Br)cn3c2Cc2ccsc2)cc1OC | 0 | x | x | 3 | 2 | x
C[C@H](CCCCC1(C)OCCO1)CCC(=O)N(c1ccccc1)c1ccccc1 | x | x | x | 4 | x | x
CNC[C@H](O)c1ccc(O)c(O)c1 | 0 | -4 | -12 | -9 | -4 | 51*
COc1ccc(CNC(=O)O[C@H]2CC[C@@]34CCCN3C(=O)CCC[C@H]4C2)cc1OC | x | x | x | -1 | x | x
O=S1(=O)c2ccc(Br)cc2OC[C@@H](Cc2ccccc2)N1Cc1cn(CC2CCCCC2)nn1 | x | x | x | -1 | x | x
Cc1cccc2cc(-c3ccccc3)c(-c3ccccc3)c[n+]12 | 1 | 9 | 1 | -1 | 2 | 49*
CCn1c(=O)cc(SCC(=O)Nc2ccc(C)cn2)c2ccccc21 | -1 | 0 | -2 | -3 | 23* | -14
COc1ccc(-n2nnnc2SCC(=O)Nc2ccc3c(c2)OCCO3)cc1OC | 0 | -3 | -4 | -7 | -1 | 3
